# Measured values as given in the supplement of paper PMC9262897, “Low-cost anti-mycobacterial drug discovery using engineered E. coli” (Nature Communications, 2022).
# Where a name gives a salt, the structure may show the parent alone. ± gives the standard deviation of the averaged measurements.
# Tested on: E. coli TESEC Mtb Alr
# Assay: growth (OD600 after 10 h); higher = more growth (less inhibition)
# Conditions: arabinose 1000000 nM; compound 0.1 mM; raw OD600 reference: median of DMSO wells 0.193, cell-free background 0.041
# Method: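 TESEC Mtb Alr E. coli, or the Alr+ wild-type control, in 384-well plates with Prestwick library compounds at 0.1 mM and 1% DMSO, across arabinose induction levels of 1E3 to 1E7 nM. Growth is read as OD600 after 10 h at 37 °C in triplicate biological replicates.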
row,Compound,growth
1,CC(=O)N(O)CCCCCNC(=O)CCC(=O)N(O)CCCCCNC(=O)CCC(=O)N(O)CCCCCN [Deferoxamine mesylate],0.0567 ± 0.0044
2,O=c1cc(-c2ccc(O)c(O)c2)oc2cc(O)cc(O)c12 [Luteolin],0.0567 ± 0.0052
3,Nc1nc(=O)c2nc(CNc3ccc(C(=O)N[C@@H](CCC(=O)O)C(=O)O)cc3)cnc2[nH]1 [Folic acid],0.149 ± 0.0059
4,O=C(O)CNC(=O)C(CS)Cc1ccccc1 (stereo unspecified) [Thiorphan],0.172 ± 0.003
5,CC1(C)S[C@@H]2[C@H](NC(=O)[C@H](NC(=O)N3CCNC3=O)c3ccccc3)C(=O)N2[C@H]1C(=O)O [Azlocillin sodium salt],0.195 ± 0.013
6,Clc1cnccn1 [2-Chloropyrazine],0.112 ± 0.0027
7,O=C(C1CCCCC1)N1CC(=O)N2CCc3ccccc3C2C1 (stereo unspecified) [Praziquantel],0.167 ± 0.01
8,C#C[C@]1(O)CC[C@H]2[C@@H]3CCC4=CC(=O)CC[C@@H]4[C@H]3CC[C@@]21CC [Norgestrel-(-)-D],0.179 ± 0.0092
9,CCCCOc1ccc(C(=O)CCN2CCCCC2)cc1 [Dyclonine hydrochloride],0.143 ± 0.0049
10,CC1CCc2c(N3CCC(O)CC3)c(F)cc3c(=O)c(C(=O)O)cn1c23 (stereo unspecified) [Nadifloxacin],0.03983 ± 0.00031
11,OC(c1cc(C(F)(F)F)nc2c(C(F)(F)F)cccc12)C1CCCCN1 (stereo unspecified) [Mefloquine hydrochloride],0.0392 ± 0.00017
